Measurements: publication PMC7862700, “An all-to-all approach to the identification of sequence-specific readers for epigenetic DNA modifications on cytosine”

Columns and labels:
Experiment in all cases: DAPPL (digital affinity profiling via proximity ligation, sequencing); 10 mM Tris-HCl pH 7.5, 50 mM NaCl, 1 mM DTT, 4% glycerol, room temperature, 30 min; GST-TFs on glutathione beads, 16-mer random dsDNA library, 0.1% formaldehyde crosslink after washing; high values mean tight binding
Details in all cases: protein: recombinant; tags: N-terminal GST; dsDNA, one strand shown
FLI1 = target: T1, FLI1 (Homo sapiens, UniProt Q01543 1-452)
T1 sequence: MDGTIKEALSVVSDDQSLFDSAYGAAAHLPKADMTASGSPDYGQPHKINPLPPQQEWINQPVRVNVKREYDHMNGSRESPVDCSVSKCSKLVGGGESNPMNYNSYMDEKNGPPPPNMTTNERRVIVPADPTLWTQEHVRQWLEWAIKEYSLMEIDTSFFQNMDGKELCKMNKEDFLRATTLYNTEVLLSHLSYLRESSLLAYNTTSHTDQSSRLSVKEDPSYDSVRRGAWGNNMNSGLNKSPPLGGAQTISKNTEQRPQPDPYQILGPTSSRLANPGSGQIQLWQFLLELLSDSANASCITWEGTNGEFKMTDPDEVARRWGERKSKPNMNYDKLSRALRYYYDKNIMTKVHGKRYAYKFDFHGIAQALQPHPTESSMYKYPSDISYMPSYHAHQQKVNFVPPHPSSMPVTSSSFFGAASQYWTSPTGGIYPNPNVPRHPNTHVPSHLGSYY
Summary of the method: (§1)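 Binding signal is given per hexamer as its read frequency for a factor divided by its frequency in the tag-only sample. GST-fused human transcription factors were expressed in yeast, captured on glutathione beads, barcoded with DNA and pooled with that sample, then incubated with 200 nmole of a 16-mer random double-stranded DNA library in Tris/NaCl/DTT/glycerol buffer for 30 min at room temperature. The pools were then washed, crosslinked, proximity-ligated, amplified by PCR and sequenced on an Illumina NextSeq500.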

ELK1 = target: T2, ELK1 (Homo sapiens, UniProt P19419 1-428)
T2 sequence: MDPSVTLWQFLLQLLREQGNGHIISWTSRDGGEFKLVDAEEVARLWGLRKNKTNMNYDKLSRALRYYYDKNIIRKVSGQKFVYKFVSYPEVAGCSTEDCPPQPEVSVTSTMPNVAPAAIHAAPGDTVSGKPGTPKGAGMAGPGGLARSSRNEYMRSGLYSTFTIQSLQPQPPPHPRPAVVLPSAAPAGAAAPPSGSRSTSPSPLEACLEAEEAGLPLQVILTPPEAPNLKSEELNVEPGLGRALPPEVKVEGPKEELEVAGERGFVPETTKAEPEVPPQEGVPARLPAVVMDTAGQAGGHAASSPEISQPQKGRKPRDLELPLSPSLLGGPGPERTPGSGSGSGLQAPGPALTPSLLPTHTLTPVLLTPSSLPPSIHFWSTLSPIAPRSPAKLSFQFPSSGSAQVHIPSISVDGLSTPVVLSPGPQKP
Summary of the method: as §1

GABPA = target: T3, GABPA (Homo sapiens, UniProt Q06546 1-454)
T3 sequence: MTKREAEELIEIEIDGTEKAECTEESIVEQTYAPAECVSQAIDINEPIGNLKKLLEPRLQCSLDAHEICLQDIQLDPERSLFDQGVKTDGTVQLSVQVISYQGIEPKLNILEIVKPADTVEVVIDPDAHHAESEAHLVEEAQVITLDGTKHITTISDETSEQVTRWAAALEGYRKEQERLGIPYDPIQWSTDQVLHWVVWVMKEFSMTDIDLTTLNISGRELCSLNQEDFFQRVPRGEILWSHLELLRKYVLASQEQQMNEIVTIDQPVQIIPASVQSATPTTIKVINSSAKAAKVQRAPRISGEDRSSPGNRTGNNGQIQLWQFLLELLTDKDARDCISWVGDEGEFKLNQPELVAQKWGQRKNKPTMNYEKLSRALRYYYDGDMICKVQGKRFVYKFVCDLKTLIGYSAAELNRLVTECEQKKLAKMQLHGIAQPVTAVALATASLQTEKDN
Summary of the method: as §1

ERG = target: T4, ERG (Homo sapiens, UniProt P11308 1-479)
T4 sequence: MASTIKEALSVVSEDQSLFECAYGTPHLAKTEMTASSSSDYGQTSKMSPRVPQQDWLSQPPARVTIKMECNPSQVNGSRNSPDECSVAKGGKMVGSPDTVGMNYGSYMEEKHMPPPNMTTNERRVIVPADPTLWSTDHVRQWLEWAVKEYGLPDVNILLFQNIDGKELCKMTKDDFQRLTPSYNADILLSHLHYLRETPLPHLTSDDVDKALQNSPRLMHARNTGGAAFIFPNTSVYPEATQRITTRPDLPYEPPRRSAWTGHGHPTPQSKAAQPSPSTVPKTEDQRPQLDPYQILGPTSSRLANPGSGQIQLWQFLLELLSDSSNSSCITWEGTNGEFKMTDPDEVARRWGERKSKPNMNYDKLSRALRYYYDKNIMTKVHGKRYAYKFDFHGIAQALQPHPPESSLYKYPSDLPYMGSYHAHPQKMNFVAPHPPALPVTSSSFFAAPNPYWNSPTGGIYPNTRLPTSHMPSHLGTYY
Summary of the method: as §1

ELF1 = ELF1 (Homo sapiens, UniProt P32519 1-619)
Sequence of ELF1 (P32519 whole entry): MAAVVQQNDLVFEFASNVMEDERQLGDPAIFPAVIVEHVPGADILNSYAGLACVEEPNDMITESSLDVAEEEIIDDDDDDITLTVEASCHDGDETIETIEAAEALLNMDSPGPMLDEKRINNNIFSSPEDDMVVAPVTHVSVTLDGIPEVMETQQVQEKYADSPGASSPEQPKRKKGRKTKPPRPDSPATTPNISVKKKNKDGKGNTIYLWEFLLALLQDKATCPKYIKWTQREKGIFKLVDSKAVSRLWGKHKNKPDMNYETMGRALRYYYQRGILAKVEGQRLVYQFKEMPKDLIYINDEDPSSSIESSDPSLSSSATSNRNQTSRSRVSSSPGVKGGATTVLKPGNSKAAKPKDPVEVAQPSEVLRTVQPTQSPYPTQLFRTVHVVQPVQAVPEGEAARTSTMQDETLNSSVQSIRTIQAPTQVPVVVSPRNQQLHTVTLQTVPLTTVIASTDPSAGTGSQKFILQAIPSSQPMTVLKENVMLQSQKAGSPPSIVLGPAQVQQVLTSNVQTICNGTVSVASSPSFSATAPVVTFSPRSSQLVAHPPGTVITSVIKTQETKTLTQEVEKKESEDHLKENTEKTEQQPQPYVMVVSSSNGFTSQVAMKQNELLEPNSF
Summary of the method: as §1

EHF = target: T5, EHF (Homo sapiens, UniProt Q9NZC4 1-300)
T5 sequence: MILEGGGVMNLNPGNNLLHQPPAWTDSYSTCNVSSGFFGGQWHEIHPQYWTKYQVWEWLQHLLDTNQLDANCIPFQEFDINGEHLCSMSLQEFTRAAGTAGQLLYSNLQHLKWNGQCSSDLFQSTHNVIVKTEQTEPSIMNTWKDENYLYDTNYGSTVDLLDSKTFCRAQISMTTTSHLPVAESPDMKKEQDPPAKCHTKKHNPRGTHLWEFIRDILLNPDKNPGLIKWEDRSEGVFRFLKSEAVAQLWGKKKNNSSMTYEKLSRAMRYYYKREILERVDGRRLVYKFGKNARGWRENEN
Summary of the method: as §1

SPI1 = SPI1 (Homo sapiens, UniProt P17947 1-270)
Summary of the method: as §1

SPIB = SPIB (Homo sapiens, UniProt Q01892 1-262)
Sequence of SPIB (Q01892 whole entry): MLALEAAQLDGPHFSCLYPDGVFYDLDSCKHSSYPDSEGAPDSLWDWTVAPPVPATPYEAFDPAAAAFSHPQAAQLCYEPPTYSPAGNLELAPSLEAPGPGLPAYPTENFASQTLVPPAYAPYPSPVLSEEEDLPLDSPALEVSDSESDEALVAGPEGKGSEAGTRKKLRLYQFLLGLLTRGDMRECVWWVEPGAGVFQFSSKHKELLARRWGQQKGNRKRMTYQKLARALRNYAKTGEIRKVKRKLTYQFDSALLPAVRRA
Summary of the method: as §1

ELK3 = target: T6, ELK3 (Homo sapiens, UniProt P41970 1-407)
T6 sequence: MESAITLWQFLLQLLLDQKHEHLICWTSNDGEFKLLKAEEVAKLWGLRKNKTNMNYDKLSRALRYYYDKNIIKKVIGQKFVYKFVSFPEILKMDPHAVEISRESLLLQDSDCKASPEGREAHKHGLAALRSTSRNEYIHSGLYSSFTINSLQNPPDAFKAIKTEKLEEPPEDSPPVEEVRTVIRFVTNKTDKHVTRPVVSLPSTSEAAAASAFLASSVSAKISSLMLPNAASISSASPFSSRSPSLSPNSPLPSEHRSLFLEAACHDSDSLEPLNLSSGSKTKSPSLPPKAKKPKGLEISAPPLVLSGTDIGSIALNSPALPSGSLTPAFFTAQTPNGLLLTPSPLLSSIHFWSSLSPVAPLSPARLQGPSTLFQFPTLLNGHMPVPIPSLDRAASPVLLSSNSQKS
Summary of the method: as §1

FEV = target: T7, FEV (Homo sapiens, UniProt Q99581 1-238)
T7 sequence: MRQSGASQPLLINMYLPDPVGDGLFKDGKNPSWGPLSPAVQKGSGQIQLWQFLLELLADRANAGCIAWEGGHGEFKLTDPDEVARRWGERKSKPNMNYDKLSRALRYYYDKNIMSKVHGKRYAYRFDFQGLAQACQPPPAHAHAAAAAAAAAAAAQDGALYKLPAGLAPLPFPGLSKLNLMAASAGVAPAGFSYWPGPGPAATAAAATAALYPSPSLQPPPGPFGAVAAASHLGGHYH
Summary of the method: as §1

ETV5 = ETV5 (Homo sapiens, UniProt P41161 1-510)
Sequence of ETV5 (P41161 whole entry): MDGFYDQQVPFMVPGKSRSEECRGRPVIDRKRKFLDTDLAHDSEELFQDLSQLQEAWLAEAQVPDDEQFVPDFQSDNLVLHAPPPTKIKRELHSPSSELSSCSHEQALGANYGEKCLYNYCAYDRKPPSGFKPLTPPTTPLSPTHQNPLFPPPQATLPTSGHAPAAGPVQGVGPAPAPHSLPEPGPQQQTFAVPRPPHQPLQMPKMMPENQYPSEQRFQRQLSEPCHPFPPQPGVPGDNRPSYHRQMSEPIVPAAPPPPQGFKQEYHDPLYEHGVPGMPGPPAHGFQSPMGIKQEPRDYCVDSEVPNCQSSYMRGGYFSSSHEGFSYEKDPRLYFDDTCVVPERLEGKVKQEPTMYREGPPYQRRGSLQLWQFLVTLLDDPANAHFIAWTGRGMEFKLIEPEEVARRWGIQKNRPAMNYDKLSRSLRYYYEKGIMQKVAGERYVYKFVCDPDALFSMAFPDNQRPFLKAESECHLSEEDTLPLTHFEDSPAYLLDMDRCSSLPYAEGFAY
Summary of the method: as §1

SPIC = target: T8, SPIC (Homo sapiens, UniProt Q8N5J4 1-248)
T8 sequence: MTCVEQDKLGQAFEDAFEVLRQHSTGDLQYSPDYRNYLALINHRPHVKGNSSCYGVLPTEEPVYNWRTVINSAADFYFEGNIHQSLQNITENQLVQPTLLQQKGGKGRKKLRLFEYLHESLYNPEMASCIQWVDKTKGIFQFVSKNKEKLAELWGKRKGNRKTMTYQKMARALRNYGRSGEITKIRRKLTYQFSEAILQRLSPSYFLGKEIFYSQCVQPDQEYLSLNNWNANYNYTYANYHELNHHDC
Summary of the method: as §1

ELF4 = ELF4 (Homo sapiens, UniProt Q99607 1-663)
Sequence of ELF4 (Q99607 whole entry): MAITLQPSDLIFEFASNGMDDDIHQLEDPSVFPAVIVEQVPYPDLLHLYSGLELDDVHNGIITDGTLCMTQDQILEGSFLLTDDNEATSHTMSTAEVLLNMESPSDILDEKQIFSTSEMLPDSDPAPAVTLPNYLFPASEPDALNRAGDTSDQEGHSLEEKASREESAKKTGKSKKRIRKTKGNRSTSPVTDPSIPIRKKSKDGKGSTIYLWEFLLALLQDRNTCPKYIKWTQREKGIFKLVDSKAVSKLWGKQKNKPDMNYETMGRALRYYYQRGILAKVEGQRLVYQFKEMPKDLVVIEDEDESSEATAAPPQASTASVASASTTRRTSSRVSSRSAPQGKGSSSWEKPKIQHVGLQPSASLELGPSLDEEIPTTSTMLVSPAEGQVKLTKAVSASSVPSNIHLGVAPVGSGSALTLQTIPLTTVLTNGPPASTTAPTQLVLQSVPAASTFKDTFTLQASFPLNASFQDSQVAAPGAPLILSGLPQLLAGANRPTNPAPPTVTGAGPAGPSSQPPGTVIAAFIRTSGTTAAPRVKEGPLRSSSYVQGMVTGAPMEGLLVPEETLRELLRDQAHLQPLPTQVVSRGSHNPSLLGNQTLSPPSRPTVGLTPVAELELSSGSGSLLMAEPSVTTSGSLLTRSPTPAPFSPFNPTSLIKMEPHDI
Summary of the method: as §1

ELK4 = target: T9, ELK4 (Homo sapiens, UniProt P28324-2 1-405)
T9 sequence: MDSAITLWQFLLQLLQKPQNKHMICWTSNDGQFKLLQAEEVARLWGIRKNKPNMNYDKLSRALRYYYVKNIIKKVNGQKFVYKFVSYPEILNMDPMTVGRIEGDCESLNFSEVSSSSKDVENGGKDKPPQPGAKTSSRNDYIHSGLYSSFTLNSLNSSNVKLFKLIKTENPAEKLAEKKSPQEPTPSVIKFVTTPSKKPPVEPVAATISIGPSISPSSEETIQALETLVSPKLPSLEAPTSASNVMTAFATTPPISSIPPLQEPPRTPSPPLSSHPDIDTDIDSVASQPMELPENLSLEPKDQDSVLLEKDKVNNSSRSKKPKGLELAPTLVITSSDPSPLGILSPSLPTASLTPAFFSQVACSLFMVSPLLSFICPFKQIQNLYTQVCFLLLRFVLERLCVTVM
Summary of the method: as §1

ETV2 = target: T10, ETV2 (Homo sapiens, UniProt O00321 1-342)
T10 sequence: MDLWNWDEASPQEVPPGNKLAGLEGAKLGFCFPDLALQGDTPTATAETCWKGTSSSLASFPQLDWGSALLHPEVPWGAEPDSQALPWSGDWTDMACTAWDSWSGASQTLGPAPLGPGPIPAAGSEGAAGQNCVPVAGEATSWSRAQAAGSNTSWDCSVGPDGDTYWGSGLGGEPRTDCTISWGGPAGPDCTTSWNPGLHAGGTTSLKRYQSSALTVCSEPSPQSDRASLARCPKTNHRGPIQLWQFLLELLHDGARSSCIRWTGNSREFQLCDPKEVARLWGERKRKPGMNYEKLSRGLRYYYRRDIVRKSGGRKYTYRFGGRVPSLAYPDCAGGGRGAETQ
Summary of the method: as §1

ELF3 = target: T11, ELF3 (Homo sapiens, UniProt P78545 1-371)
T11 sequence: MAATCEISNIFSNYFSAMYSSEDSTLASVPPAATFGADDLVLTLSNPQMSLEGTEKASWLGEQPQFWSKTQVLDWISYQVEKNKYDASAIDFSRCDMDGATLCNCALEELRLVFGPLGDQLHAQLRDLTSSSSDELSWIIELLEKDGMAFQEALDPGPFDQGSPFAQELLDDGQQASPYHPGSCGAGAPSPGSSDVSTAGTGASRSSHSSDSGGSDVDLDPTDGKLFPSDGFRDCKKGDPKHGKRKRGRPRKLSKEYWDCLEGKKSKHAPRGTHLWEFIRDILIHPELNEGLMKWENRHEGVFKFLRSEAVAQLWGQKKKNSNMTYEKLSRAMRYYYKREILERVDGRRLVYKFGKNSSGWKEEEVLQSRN
Summary of the method: as §1

ETV1 = ETV1 (Homo sapiens, UniProt P50549 1-477)
Sequence of ETV1 (P50549 whole entry): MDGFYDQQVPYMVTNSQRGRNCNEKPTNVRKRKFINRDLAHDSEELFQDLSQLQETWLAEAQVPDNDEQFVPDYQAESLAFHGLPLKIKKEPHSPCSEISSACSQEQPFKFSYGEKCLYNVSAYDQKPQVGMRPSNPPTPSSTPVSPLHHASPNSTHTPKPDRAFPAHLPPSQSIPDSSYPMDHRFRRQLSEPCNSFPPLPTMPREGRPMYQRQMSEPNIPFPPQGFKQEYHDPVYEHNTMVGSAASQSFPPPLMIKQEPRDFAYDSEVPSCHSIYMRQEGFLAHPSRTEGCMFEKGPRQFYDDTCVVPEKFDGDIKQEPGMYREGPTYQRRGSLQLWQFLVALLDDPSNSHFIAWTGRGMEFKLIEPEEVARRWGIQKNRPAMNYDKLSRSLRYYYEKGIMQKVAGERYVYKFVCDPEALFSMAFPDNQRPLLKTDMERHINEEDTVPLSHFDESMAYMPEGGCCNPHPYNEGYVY
Summary of the method: as §1

Sequence	binding signal (FLI1)	binding signal (ELK1)	binding signal (GABPA)	binding signal (ERG)	binding signal (ELF1)	binding signal (EHF)	binding signal (SPI1)	binding signal (SPIB)	binding signal (ELK3)	binding signal (FEV)	binding signal (ETV5)	binding signal (SPIC)	binding signal (ELF4)	binding signal (ELK4)	binding signal (ETV2)	binding signal (ELF3)	binding signal (ETV1)
AAGTGT	1.18 fold enrichment (6-mer frequency, TF over GST control)	1.29 fold enrichment (6-mer frequency, TF over GST control)	1.32 fold enrichment (6-mer frequency, TF over GST control)	1.44 fold enrichment (6-mer frequency, TF over GST control)	1.24 fold enrichment (6-mer frequency, TF over GST control)	1.24 fold enrichment (6-mer frequency, TF over GST control)	1.6 fold enrichment (6-mer frequency, TF over GST control)	1.38 fold enrichment (6-mer frequency, TF over GST control)	1.37 fold enrichment (6-mer frequency, TF over GST control)	1.28 fold enrichment (6-mer frequency, TF over GST control)	1.33 fold enrichment (6-mer frequency, TF over GST control)	1.6 fold enrichment (6-mer frequency, TF over GST control)	1.3 fold enrichment (6-mer frequency, TF over GST control)	1.21 fold enrichment (6-mer frequency, TF over GST control)	1.37 fold enrichment (6-mer frequency, TF over GST control)	1.43 fold enrichment (6-mer frequency, TF over GST control)	1.39 fold enrichment (6-mer frequency, TF over GST control)
GACTAC	1.17 fold enrichment (6-mer frequency, TF over GST control)	1.19 fold enrichment (6-mer frequency, TF over GST control)	1.15 fold enrichment (6-mer frequency, TF over GST control)	1.07 fold enrichment (6-mer frequency, TF over GST control)	1.15 fold enrichment (6-mer frequency, TF over GST control)	1.12 fold enrichment (6-mer frequency, TF over GST control)	1.12 fold enrichment (6-mer frequency, TF over GST control)	1.19 fold enrichment (6-mer frequency, TF over GST control)	1.1 fold enrichment (6-mer frequency, TF over GST control)	1.08 fold enrichment (6-mer frequency, TF over GST control)	1.15 fold enrichment (6-mer frequency, TF over GST control)	1.13 fold enrichment (6-mer frequency, TF over GST control)	1.11 fold enrichment (6-mer frequency, TF over GST control)	1.18 fold enrichment (6-mer frequency, TF over GST control)	1.22 fold enrichment (6-mer frequency, TF over GST control)	1.2 fold enrichment (6-mer frequency, TF over GST control)	1.17 fold enrichment (6-mer frequency, TF over GST control)
CAACTG	1.18 fold enrichment (6-mer frequency, TF over GST control)	1.15 fold enrichment (6-mer frequency, TF over GST control)	1.15 fold enrichment (6-mer frequency, TF over GST control)	1.2 fold enrichment (6-mer frequency, TF over GST control)	1.27 fold enrichment (6-mer frequency, TF over GST control)	1.17 fold enrichment (6-mer frequency, TF over GST control)	1.05 fold enrichment (6-mer frequency, TF over GST control)	1.13 fold enrichment (6-mer frequency, TF over GST control)	1.09 fold enrichment (6-mer frequency, TF over GST control)	1.14 fold enrichment (6-mer frequency, TF over GST control)	1.11 fold enrichment (6-mer frequency, TF over GST control)	1.13 fold enrichment (6-mer frequency, TF over GST control)	1.07 fold enrichment (6-mer frequency, TF over GST control)	1.21 fold enrichment (6-mer frequency, TF over GST control)	1.23 fold enrichment (6-mer frequency, TF over GST control)	1.26 fold enrichment (6-mer frequency, TF over GST control)	1.19 fold enrichment (6-mer frequency, TF over GST control)
